Active and inactive are the calls of the source.
Columns and labels:
[1] = binders of probe aFSTL3 on microarray, primary screen, stem cell growth factor project, biochemical, small-molecule microarray, fluorescence 635/667 (AID 1064); details: higher = more signal;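 note: measures binding of the biotinylated anti-FSTL3 antibody to printed compounds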
[2] = binders from COS7 lysate, DM2A8 probe, primary screen, torsin A project, cell lysate, small-molecule microarray, fluorescence 635/667 (AID 1065); details: higher = more signal, COS7 lysate expressing mutant human TOR1A
[3] = binders of probe aFGF2 on microarray, primary screen, stem cell growth factor project, biochemical, small-molecule microarray, fluorescence 635/667 (AID 1067); details: higher = more signal;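 note: measures binding of biotinylated aFGF2 protein to printed compounds on slides; z-score merges feature fluorescence and signal-to-noise across triplicate slides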
[4] = binders of probe aFGF10 on microarray, primary screen, stem cell growth factor project, biochemical, small-molecule microarray, fluorescence 635/667 (AID 1071); details: higher = more signal;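 note: score merges 667 nm spot intensity and signal to noise from triplicate slides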
[5] = molecular target: Neurogenic locus notch homolog protein 2 (Homo sapiens) (UniProt Q04721); assay: Notch2 binders on small-molecule microarrays, primary screen, biochemical, small-molecule microarray, 635 nm fluorescence, stem cell growth factors (AID 1073); details: Notch2 binding, higher = more signal
[6] = molecular target: Pro-neuregulin-1, membrane-bound isoform (Homo sapiens) (UniProt Q02297); assay: NRG1 binders on small-molecule microarrays, primary screen, psychiatric disease protein project, biochemical, small-molecule microarray, fluorescence 635/667 (AID 1075); details: NRG1 binding, 635 nm fluorescence, higher = more signal;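 note: score combines 667 nm spot fluorescence with signal to noise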
[7] = system: Neuregulin-1 EGF-like domain; assay: binders of neuregulin-1 EGF-like domain, primary screen, biochemical, small-molecule microarray, 635 nm fluorescence (AID 1081); details: small-molecule microarray binding, higher = more signal;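 note: binding of the protein to compounds printed on small-molecule microarray slides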
[8] = FRG1 promoter luciferase signal modulators, primary screen, FRG1 inhibition for FSHD, cell-based, C2C12 myotubes, firefly/Renilla luciferase, luminescence (AID 1084); details: higher = more signal, called active from +8 up or from −8 down
[9] = binders of probe aFST on microarray, primary screen, stem cell growth factor project, biochemical, small-molecule microarray, fluorescence 635/667 (AID 1086); details: higher = more signal;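 note: score merges 667 nm fluorescence with signal-to-noise of each printed compound spot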
[10] = binders of probe aHhip on microarray, primary screen, stem cell growth factor project, biochemical, small-molecule microarray, fluorescence 635/667 (AID 1087); details: higher = more signal;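 note: score merges spot fluorescence at 667nm with spot signal to noise ratio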
[11] = system: PRMT1 (protein arginine N-methyltransferase 1); assay: PRMT1 binders on small-molecule microarrays, primary screen, biochemical, small-molecule microarray, 635 nm fluorescence (AID 1088); details: small-molecule microarray binding, higher = more signal;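 note: binding of Prmt1 protein to compounds spotted on small-molecule microarray slides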
[12] = yeast growth modulation, basal conditions, primary screen, YJM789 clinical isolate, OD600, 24 h (AID 1089);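 note: growth of clinical yeast isolate S. cerevisiae YJM 789 seeded 1000 cells per well; test concentration not given here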; details: S. cerevisiae YJM789 growth, higher = more signal, called active from +8 up or from −8 down
[13] = fission yeast growth modulation, primary screen, strain 972, OD600, 24 h, no modulator (AID 1090);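 note: basal condition with compound alone and no growth modifier present; test concentration not given here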; details: S. pombe 972 growth, higher = more signal, called active from +8 up or from −8 down
[14] = S. cerevisiae growth modulation with rapamycin, primary screen, strain BY4716, OD600, 96 h (AID 1091); details: higher = more signal, called active from +8 up or from −8 down; note: test concentration not given here
[15] = molecular target: Torsin-1A-interacting protein 2 (Homo sapiens) (UniProt Q8NFQ8); assay: LULL1 binders on small-molecule microarray, primary screen, cell lysate, human LULL1 lysate, 635/667 nm fluorescence (AID 1092); details: hLULL1 lysate binding, 635 nm fluorescence, higher = more signal;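 note: probe is lysate of COS7 cells overexpressing human LULL1; score merges per-feature 667 nm fluorescence with signal-to-noise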
[16] = E. coli growth modulation, two-sided OD650, primary screen, E. coli filamentation project, strain DRC41, 24 h (AID 1093); details: OD650, 24 h, higher = more signal, called active from +8 up or from −8 down;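 note: MC1000 strain lacking acrAB efflux and sulA so SOS filamentation is blocked; test concentration not given here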
[17] = small-molecule microarray binders of probe aLefty2, primary screen, biochemical, biotinylated probe, 635/667 nm fluorescence (AID 1094); details: higher = more signal;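 note: score merges spot fluorescence near 667 nm with spot signal-to-noise ratio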
[18] = system: Noggin (protein binding on small-molecule microarray); assay: Noggin binders on small-molecule microarray, primary screen, biochemical, 635/667 nm fluorescence (AID 1095); details: 635 nm fluorescence, higher = more signal;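 note: score merges 667 nm feature fluorescence with signal to noise over triplicate slides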
[19] = molecular target: Neurogenic locus notch homolog protein 3 (Homo sapiens) (UniProt Q9UM47); assay: NOTCH3 binders on small-molecule microarray, primary screen, biochemical, 635/667 nm fluorescence (AID 1096); details: NOTCH3 binding, 635 nm fluorescence, higher = more signal
[20] = small-molecule microarray binders of probe aEGFR, primary screen, biochemical, biotinylated probe, 635/667 nm fluorescence (AID 1097); details: higher = more signal;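 note: probe is a biotinylated anti-EGFR antibody binding compounds printed on slides; score combines fluorescence near 667 nm and signal to noise of each spot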

Pro-neuregulin-1, membrane-bound isoform (Homo sapiens), sequence (Q02297 whole entry, looked up, the tested form may be a part, canonical isoform): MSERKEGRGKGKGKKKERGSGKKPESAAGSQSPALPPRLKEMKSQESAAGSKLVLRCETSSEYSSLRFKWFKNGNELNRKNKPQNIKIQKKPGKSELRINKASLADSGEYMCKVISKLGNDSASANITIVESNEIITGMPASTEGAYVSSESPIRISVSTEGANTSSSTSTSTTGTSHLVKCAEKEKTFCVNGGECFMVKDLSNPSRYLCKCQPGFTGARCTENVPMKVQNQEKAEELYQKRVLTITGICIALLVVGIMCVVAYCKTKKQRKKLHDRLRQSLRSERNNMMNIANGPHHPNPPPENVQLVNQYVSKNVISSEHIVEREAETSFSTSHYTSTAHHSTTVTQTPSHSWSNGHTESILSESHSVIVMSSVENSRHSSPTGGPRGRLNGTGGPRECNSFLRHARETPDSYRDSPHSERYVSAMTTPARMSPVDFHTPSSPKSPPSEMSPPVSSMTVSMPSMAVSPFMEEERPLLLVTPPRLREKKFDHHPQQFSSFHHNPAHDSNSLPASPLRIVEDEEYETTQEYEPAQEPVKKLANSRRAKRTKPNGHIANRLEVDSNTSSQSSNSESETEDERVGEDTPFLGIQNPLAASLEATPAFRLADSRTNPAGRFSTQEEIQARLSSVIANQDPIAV
Torsin-1A-interacting protein 2 (Homo sapiens), sequence (Q8NFQ8 whole entry, looked up): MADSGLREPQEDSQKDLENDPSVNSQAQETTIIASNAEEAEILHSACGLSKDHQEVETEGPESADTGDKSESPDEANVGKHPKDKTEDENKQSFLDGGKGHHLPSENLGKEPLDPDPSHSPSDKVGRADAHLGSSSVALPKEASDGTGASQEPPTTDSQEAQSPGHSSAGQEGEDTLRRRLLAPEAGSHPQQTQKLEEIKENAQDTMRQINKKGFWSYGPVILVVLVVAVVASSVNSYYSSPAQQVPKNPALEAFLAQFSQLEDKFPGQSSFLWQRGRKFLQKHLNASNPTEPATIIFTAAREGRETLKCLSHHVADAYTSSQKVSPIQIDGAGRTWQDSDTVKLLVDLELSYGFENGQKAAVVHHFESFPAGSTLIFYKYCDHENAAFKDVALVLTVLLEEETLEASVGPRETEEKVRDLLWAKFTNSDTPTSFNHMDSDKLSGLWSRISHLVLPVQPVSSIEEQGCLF
Neurogenic locus notch homolog protein 3 (Homo sapiens), sequence (Q9UM47 whole entry, looked up): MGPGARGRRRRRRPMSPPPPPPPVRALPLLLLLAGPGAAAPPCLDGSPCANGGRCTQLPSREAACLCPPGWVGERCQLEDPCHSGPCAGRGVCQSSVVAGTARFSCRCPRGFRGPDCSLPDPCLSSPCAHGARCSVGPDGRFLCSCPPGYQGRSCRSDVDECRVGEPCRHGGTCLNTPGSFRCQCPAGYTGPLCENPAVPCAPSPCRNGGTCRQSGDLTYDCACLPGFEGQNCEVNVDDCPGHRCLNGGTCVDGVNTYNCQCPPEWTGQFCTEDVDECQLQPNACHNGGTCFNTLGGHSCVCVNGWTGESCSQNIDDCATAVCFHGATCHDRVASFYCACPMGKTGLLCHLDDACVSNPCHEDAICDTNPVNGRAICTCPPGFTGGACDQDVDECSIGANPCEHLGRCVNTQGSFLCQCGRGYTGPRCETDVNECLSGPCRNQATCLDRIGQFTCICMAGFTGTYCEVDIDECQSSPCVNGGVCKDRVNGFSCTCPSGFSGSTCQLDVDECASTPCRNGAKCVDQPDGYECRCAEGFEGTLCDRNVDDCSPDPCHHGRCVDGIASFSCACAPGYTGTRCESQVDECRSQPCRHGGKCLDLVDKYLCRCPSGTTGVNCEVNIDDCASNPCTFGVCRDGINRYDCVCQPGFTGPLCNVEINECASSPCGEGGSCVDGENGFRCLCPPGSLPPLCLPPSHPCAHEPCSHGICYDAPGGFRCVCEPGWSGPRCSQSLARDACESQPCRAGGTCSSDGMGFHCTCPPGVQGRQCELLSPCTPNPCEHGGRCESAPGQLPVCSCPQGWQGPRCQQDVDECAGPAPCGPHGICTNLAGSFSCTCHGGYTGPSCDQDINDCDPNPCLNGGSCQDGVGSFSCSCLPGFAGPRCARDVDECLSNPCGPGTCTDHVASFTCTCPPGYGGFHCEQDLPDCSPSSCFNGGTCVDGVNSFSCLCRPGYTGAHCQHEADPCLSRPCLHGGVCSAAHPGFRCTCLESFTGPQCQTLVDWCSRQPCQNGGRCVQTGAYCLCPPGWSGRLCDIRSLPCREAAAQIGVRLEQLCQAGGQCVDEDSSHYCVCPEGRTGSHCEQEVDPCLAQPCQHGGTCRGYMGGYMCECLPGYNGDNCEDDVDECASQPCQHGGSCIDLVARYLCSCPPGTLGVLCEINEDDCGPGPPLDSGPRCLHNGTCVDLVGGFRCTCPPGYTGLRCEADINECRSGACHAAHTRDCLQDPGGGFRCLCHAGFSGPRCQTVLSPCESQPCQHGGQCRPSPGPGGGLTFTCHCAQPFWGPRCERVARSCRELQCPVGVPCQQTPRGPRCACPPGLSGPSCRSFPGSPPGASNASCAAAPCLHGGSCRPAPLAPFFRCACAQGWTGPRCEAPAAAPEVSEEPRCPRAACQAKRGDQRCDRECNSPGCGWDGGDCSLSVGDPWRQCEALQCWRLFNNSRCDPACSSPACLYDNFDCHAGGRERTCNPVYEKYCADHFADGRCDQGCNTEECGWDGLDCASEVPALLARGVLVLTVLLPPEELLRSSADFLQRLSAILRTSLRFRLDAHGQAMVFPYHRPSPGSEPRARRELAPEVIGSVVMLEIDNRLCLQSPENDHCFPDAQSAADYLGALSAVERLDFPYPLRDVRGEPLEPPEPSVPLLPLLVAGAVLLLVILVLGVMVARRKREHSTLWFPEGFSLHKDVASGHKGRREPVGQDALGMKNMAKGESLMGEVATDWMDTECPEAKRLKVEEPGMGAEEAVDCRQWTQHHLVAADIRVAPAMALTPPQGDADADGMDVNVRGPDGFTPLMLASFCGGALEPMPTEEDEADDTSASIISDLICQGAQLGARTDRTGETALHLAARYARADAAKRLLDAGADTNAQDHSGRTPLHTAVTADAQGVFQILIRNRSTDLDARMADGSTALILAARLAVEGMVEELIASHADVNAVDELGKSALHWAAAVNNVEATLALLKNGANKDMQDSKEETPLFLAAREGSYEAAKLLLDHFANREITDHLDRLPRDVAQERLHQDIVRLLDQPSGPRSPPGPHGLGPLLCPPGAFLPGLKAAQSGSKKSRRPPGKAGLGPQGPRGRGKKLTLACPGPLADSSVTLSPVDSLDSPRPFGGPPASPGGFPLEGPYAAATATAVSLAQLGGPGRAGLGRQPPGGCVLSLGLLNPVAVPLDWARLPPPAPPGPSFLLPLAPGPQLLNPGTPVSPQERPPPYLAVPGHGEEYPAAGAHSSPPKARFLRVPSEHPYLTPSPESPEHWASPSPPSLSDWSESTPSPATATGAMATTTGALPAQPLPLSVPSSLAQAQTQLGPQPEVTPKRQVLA

Structure (SMILES): CCCCC#C[C@@H]1C=C[C@H](OC(C)=O)[C@@H](COC(C)=O)O1
- composite z-score [1]: -0.515
- composite z-score [2]: 0.37
- composite z-score [3]: -0.112
- composite z-score [4]: 0.319
- composite z-score [5]: 0.617
- composite z-score [6]: 0.304
- composite z-score [7]: 0.0329
- z-score [8]: -1.28 (inactive)
- composite z-score [9]: 0.0643
- composite z-score [10]: -0.134
- composite z-score [11]: 0.59
- z-score [12]: 0.248 (inactive)
- z-score [13]: -3.45 (inactive)
- z-score [14]: -1.25 (inactive)
- composite z-score [15]: 0.456
- z-score [16]: 0.325 (inactive)
- composite z-score [17]: -0.116
- composite z-score [18]: 0.216
- composite z-score [19]: 0.848
- composite z-score [20]: 0.0251

Structure (SMILES): CCOC(=O)[C@H](CC(C)C)NC(=O)CCC1CC(OC(=O)NCCc2ccc(F)cc2)CC2(CCCC(COC(=O)NCCc3ccccc3OC)O2)O1 (stereo not given in full)
- composite z-score [1]: -0.329
- composite z-score [2]: 0.0726
- composite z-score [3]: -0.0806
- composite z-score [4]: 0.363
- composite z-score [5]: 0.41
- composite z-score [6]: 1.08
- composite z-score [7]: 0.577
- z-score [8]: 0.617 (inactive)
- composite z-score [9]: 0.216
- composite z-score [10]: -0.134
- composite z-score [11]: 1.15
- z-score [12]: 0.217 (inactive)
- z-score [13]: 1.02 (inactive)
- z-score [14]: 0.471 (inactive)
- composite z-score [15]: 1.73
- z-score [16]: -0.0351 (inactive)
- composite z-score [17]: -0.19
- composite z-score [18]: 0.718
- composite z-score [19]: 1.12
- composite z-score [20]: 0.0004

Structure (SMILES): COC(=O)CC=C[C@H](C)[C@@H](OCc1cccc(Br)c1)[C@@H](C)[C@H](OC)C1CCCCC1
- composite z-score [1]: -0.191
- composite z-score [2]: 0.451
- composite z-score [3]: -0.245
- composite z-score [4]: 0.106
- composite z-score [5]: -0.723
- composite z-score [6]: 0.419
- composite z-score [7]: -0.3
- z-score [8]: 1.23 (inactive)
- composite z-score [9]: -0.118
- composite z-score [10]: 0.0024
- composite z-score [11]: -0.0514
- z-score [12]: 0.738 (inactive)
- z-score [13]: -1.28 (inactive)
- z-score [14]: 0.99 (inactive)
- composite z-score [15]: -0.412
- z-score [16]: 0.276 (inactive)
- composite z-score [17]: -0.166
- composite z-score [18]: 0.32
- composite z-score [19]: -1
- composite z-score [20]: -0.237

Structure (SMILES): O=C1CCCC=C1C(CCc1ccccc1)OC(=O)c1ccc(Br)cc1 (stereo not given)
- composite z-score [1]: -0.351
- composite z-score [2]: 0.0329
- composite z-score [3]: -0.0841
- composite z-score [4]: 0.335
- composite z-score [5]: 0.047
- composite z-score [6]: -0.532
- composite z-score [7]: -0.529
- z-score [8]: 3.31 (inactive)
- composite z-score [9]: -0.205
- composite z-score [10]: -0.137
- composite z-score [11]: -0.429
- z-score [12]: -0.596 (inactive)
- z-score [13]: -2.94 (inactive)
- z-score [14]: -2.46 (inactive)
- composite z-score [15]: -0.699
- z-score [16]: 0.037 (inactive)
- composite z-score [17]: -0.159
- composite z-score [18]: 0.354
- composite z-score [19]: -0.445
- composite z-score [20]: -0.12

Structure (SMILES): C[C@H](ON=C1[C@H]2CCn3c(=O)n(-c4ccccc4)c(=O)n3[C@H]2[C@H](O)[C@@H]2O[C@H]12)c1cn([C@H](CO)Cc2ccccc2)nn1
- composite z-score [1]: -0.317
- composite z-score [2]: 0.386
- composite z-score [3]: -0.0189
- composite z-score [4]: 0.347
- composite z-score [5]: 0.862
- composite z-score [6]: -0.0139
- composite z-score [7]: 0.764
- z-score [8]: 0.68 (inactive)
- composite z-score [9]: 0.138
- composite z-score [10]: 1.13
- composite z-score [11]: 0.171
- z-score [12]: -0.915 (inactive)
- z-score [13]: -0.348 (inactive)
- z-score [14]: -0.173 (inactive)
- composite z-score [15]: 0.664
- z-score [16]: 0.547 (inactive)
- composite z-score [17]: -0.175
- composite z-score [18]: 0.222
- composite z-score [19]: 0.518
- composite z-score [20]: 0.0544

Source: PubChem BioAssay
